Data taken from ChEMBL document CHEMBL1157539, “Thousands of chemical starting points for antimalarial lead identification” (Nature, 2010).

Key:
Type in all cases: functional
Plasmodium falciparum [1] = assay: GSK_TCMDC: Inhibition of Plasmodium falciparum 3D7 in whole red blood cells, using parasite LDH activity as an index of growth. Test compounds present at 2uM
Plasmodium falciparum [2] = assay: GSK_TCMDC: Inhibition of Plasmodium falciparum Dd2 in whole red blood cells, using parasite LDH activity as an index of growth. Test compounds present at 2uM
HepG2 = assay: GSK_TCMDC: Percent inhibition of human HepG2 cell line. Test compounds present at 10uM.

SMILES	Inhibition (Plasmodium falciparum [1])	Inhibition (Plasmodium falciparum [2])	Inhibition (HepG2)
CC(C)(CN)c1nc(-c2ccc(Cl)c(O)c2)c(-c2ccnc(N)n2)[nH]1	95%	95%	34%
CC(C)[C@H]1CC[C@H](C)C[C@@H]1OC(=O)N[C@@H](Cc1ccc(O)cc1)C(=O)NC1CCN(Cc2ccc(OCCCN(C)C)cc2)C1 (some centres undefined)	99%	64%	27%
COc1ccc(Cc2cnc3nc(N)nc(N)c3c2C)cc1.Cl	90%	96%	65%
COC(=O)c1ccc(CCC(C)NCC(O)c2cccc(C(F)(F)F)c2)cc1.Cl (centres undefined)	99%	99%	16%
Cc1cc(Nc2ccccc2)nc(NCCOc2ccccc2)n1.Cl	100%	48%	0%
CCCc1cc(=O)oc2cc(OC)c(C(=O)CC(C)C)c(OC)c12	81%	67%	3%
CS(=O)(=O)Nc1ccc(-c2cnc3[nH]cc(-c4ccc(C(=O)O)cc4)c3c2)cc1	95%	45%	0%
COCCNCc1cccc(-c2ccc3c(Nc4ccc(Oc5ccccc5)cc4)ccnc3c2)c1	100%	99%	25%
O=C(O)C(F)(F)F.OC1CCCN(Cc2ccc(-c3cccc(-c4nc5ccccc5[nH]4)c3)cc2)C1 (centres undefined)	86%	0%	14%
CN1CCc2ccc(NC(=O)Nc3cccc(C(=O)c4ccccc4)c3)cc2C1	83%	16%	11%
Cl.NC1=NC2(CCCC2)N(c2ccc(Cl)cc2)C(N)=N1	97%	0%	0%
O=C(Nc1ccc(Cl)cc1)Nc1cccc(-c2cccc(-c3nc4cc(F)ccc4[nH]3)c2)c1	100%	84%	79%
Cc1cccc2nc(-c3cccc(-c4ccc(NC(=O)NC5CC5c5ccccc5)cc4)c3)[nH]c12 (centres undefined)	98%	49%	25%
CCN(CCCN1CCCCC1)c1cc(C)nc(Nc2ccc(C)c(Br)c2)n1.O=C(O)C(F)(F)F	100%	98%	42%
CCOC(=O)c1ccc(NC(=O)Nc2ccc(-c3ccc(-c4nc5ccccc5[nH]4)cc3)cc2)cc1	100%	100%	49%
Cc1cc(OCCCN2CCN(CCN3CCOCC3)CC2)ccc1NC(=O)COc1ccc(Cl)cc1C(=O)c1cc(Cl)cc(C#N)c1	99%	78%	30%
Cc1ccc(N2CCN(CCCCNC(=O)c3ccc(NC(=O)c4ccc(Cl)cc4)cc3)CC2)c(C)c1	95%	20%	30%
CS(=O)(=O)c1ccc2c(c1)CCN(CCC1CCC(NC(=O)C(=Cc3cccc(C#N)c3)c3ccc(-c4ccccc4)cc3)CC1)CC2 (centres undefined)	99%	13%	24%
CC1CN(c2ccc3occ(C(=O)Nc4ccc(-c5ccncc5)c(Cl)c4)c3c2)CC(C)N1C.Cl (centres undefined)	100%	96%	14%
Cc1cccc2nc(-c3cccc(-c4cccc(NC(=O)c5ccoc5)c4)c3)[nH]c12	99%	71%	19%
CN(C)c1ccc(CN2CCC(NC(=O)c3ccc(-c4cccc(Cl)c4)s3)CC2)cc1.O=C(O)C(F)(F)F	93%	44%	65%
c1ccc(COc2ccc(Nc3ncnc4cnc(-c5ccc(CNc6cccnc6)o5)cc34)cc2)cc1	96%	19%	2%
Cc1cccc2nc(-c3ccc(-c4ccc(CNCc5cnn(-c6ccccc6)n5)cc4)cc3)[nH]c12.O=C(O)C(F)(F)F	100%	99%	35%
COc1ccc(NC(=O)Nc2cccc(-c3cccc(-c4nc5cc(F)ccc5[nH]4)c3)c2)cc1	99%	39%	59%

SMILES	Inhibition (Plasmodium falciparum [1])	Inhibition (Plasmodium falciparum [2])	Inhibition (HepG2)
FC(F)(F)c1cccc(Nc2nc3nonc3nc2NC2C3CC4CC(C3)CC2C4)c1 (centres undefined)	100%	100%	72%
CCS(=O)(=O)Nc1ccc2c(c1)/C(=C(/Nc1ccc(CN3CCCCC3)cc1)c1ccccc1)C(=O)N2 [HESPERADIN]	87%	74%	53%
CC(C)Nc1cc(C(=O)N[C@@H](Cc2ccccc2)[C@H](O)CNC2CCCCC2)cc(N2CCCCS2(=O)=O)c1.O=CO	98%	98%	9%
CN(C)Cc1ccc(-c2cc3c(-c4ccc(CN(C)C)cc4)ccnc3[nH]2)cc1.O=C(O)C(F)(F)F	100%	96%	86%
O=C(Nc1cc(Cl)ccc1O)c1cnn2c(C(F)(F)F)cc(-c3cccs3)nc12	100%	74%	8%
CCCCCN1C(=O)N(c2ccc(Cl)c(Cl)c2)C(N(O)C(=O)Nc2ccc(Cl)c(Cl)c2)C1(C)C (centres undefined)	94%	99%	0%
COc1ccc(CCNc2nc(NCc3ccccc3)c3cc(OC)c(OC)cc3n2)cc1OC	100%	91%	46%
CN1CCN(CC(=O)Nc2cccc(-c3ccc(-c4nc5cc(F)ccc5[nH]4)s3)c2)CC1	100%	94%	71%
Cc1[nH]c(C)c(-c2ccc(OCc3ccc(F)cc3)nc2)c(=O)c1Br	97%	97%	41%
O=C(Nc1n[nH]c2nc(-c3ccco3)c(Br)cc12)c1ccc(CN2CCCC2)cc1.O=C(O)C(O)C(O)C(=O)O	100%	53%	1%
COc1ccc(-c2cc(C(F)(F)F)n3ncc(C(=O)Nc4cc(C)ccc4O)c3n2)cc1OC	100%	100%	2%
N#Cc1ccc2c(c1)CN(C1CCC(NC(=O)/C=C/c3cc(C(F)(F)F)cc(C(F)(F)F)c3)CC1)CCC2 (centres undefined)	95%	4%	34%
C=CCOc1ccc(C2C(C(=O)OC)=C(C)NC3=C2C(=O)c2ccccc23)cc1OC (centres undefined)	82%	65%	0%
Cc1nc(N)nc(N)c1CCCOc1ccccc1Br	97%	5%	53%
Cc1ccccc1C1CCN(C2CCC(NC(=O)C3=Cc4cc(Cl)ccc4OC3)CC2)CC1 (centres undefined)	100%	99%	51%
CCc1cn(C)c2c(N3CCCC3=O)cc(C(=O)N[C@@H](Cc3ccccc3)[C@H](O)CNC(C)(C)c3cccc(OC)c3)cc12	95%	99%	9%
O=C(O)C(F)(F)F.c1ccc(CCNCc2cccc(-c3ccc(CNc4ccc5ncccc5c4)cc3)c2)cc1	93%	27%	43%
COc1ccc2nc(C)cc(N/N=C/c3ccc([N+](=O)[O-])o3)c2c1	100%	100%	18%
Cc1ccc(C2CCN(CCCCNC(=O)c3ccc(NC(=O)c4ccc(Cl)cc4)cc3)CC2)c(OCC(F)(F)F)c1	99%	84%	32%
O=C(O)C(F)(F)F.O=S(=O)(Nc1ccc(-c2ccc(CN3CCCC3)cc2)cc1)c1cccc2cccnc12	91%	10%	37%
CN(C)Cc1c(O)ccc2oc(Cc3ccccc3)cc12.Cl	99%	94%	0%
Cc1ccc(S(=O)(=O)O)cc1.N=C(NCCc1c[nH]c2ccccc12)NCc1ccccc1Cl	83%	45%	16%
O=C(Nc1ccc(F)cc1F)NC1CCN(c2ccnc3cc(Cl)ccc23)C1.O=C(O)C(F)(F)F (centres undefined)	100%	82%	25%
O=C(Nc1cccc(Cl)c1)c1cnc(N2CCN(c3ccncc3)CC2)c(Cl)c1.O=C(O)C(F)(F)F	100%	97%	54%
